Several values for one entry are separate records, joined by “and”; a condition that tells them apart may be missing. Equal entries are not always repeated. Inconclusive results are not listed. A number with no mark means an inactive call. Activity calls are given as the source filed them. Calls come from the whole dose curve; as a rule, active = well fitted curve in the direction sought with a large enough effect; inconclusive = small, poorly fitted or top-dose-only effect, or another doubt; inactive = no such curve, though single readings can be large; an effect the other way counts as inactive or inconclusive. Non-standard residues stand in square brackets, D forms with d. Residues, ends and D or L forms follow the SMILES beside them. *: point of attachment. Sta = CC(C)C[C@H](N)[C@@H](O)CC(=O)O; Isovaleryl = CC(C)CC(=O)*

Experiment [1] in a line: qHTS of pediatric cancer cell lines to identify multiple opportunities for drug repurposing: Primary screen for SJ-GBM2 cells (AID 1347091). Note: potency is the fitted concentration of half-maximal effect. An outline of the steps:
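Cell viability, CellTiter-Glo luminescence; 500-1,000 cells/well, 8- or 11-point titration, 48 h compound exposure at 37 degrees C, 5% CO2. Controls: DMSO neutral, bortezomib 2.3 µM final as positive.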
A general note: qHTS replaces the single test concentration by a dilution series.

Experiment [2] is described as follows: qHTS of pediatric cancer cell lines to identify multiple opportunities for drug repurposing: Primary screen for SK-N-MC cells (AID 1347093). Note: potency is the fitted concentration of half-maximal effect. The method, boiled down: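 Metabolically active cells were quantified by ATP-dependent luminescence (CellTiter-Glo, 15 min at room temperature) following 48 h treatment. Cells had been plated at 500-1,000 per well and settled for 5 h beforehand.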

A short description of experiment [3]: qHTS of pediatric cancer cell lines to identify multiple opportunities for drug repurposing: Primary screen for BT-37 cells (AID 1347094). Note: potency is the fitted concentration of half-maximal effect. The method, boiled down:
(§1)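 ATP-based luminescence (CellTiter-Glo) quantifies viability after a 48-hour exposure. Compounds are dosed across 8 or 11 final concentrations; DMSO and 2.3 µM bortezomib serve as controls.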

Experiment [4] is described as follows: qHTS of pediatric cancer cell lines to identify multiple opportunities for drug repurposing: Primary screen for NB-EBc1 cells (AID 1347095). Note: potency is the fitted concentration of half-maximal effect. An outline of the steps: as §1
A short description of experiment [5]: qHTS of pediatric cancer cell lines to identify multiple opportunities for drug repurposing: Primary screen for U-2 OS cells (AID 1347096). Note: nearly all actives have a fitted effect of over 50% in size. An outline of the steps: (§2)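 Cells (500-1,000/well) rested 5 h, then received compounds for 48 h; metabolically active cells were measured by CellTiter-Glo luminescence. Final concentrations spanned up to 46 µM (MIPE, 11-point) or 0.59 nM-46 µM (NPC, 8-point) in primary screens, 11-point in follow-ups.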

Experiment [6] can be described thus: qHTS of pediatric cancer cell lines to identify multiple opportunities for drug repurposing: Primary screen for Saos-2 cells (AID 1347097). Note: nearly all actives have a fitted effect of over 40% in size. Note: potency is the fitted concentration of half-maximal effect. The method, boiled down:
as §1

Experiment [7] is described as follows: qHTS of pediatric cancer cell lines to identify multiple opportunities for drug repurposing: Primary screen for SK-N-SH cells (AID 1347098). Note: nearly all actives have a fitted effect of over 65% in size. Note: potency is the fitted concentration of half-maximal effect. The method, boiled down:
as §2

Experiment [8] in a line: qHTS of pediatric cancer cell lines to identify multiple opportunities for drug repurposing: Primary screen for NB1643 cells (AID 1347099). Note: nearly all actives have a fitted effect of over 50% in size. Note: potency is the fitted concentration of half-maximal effect. The method, boiled down:
as §1

Experiment [9] can be described thus: qHTS of pediatric cancer cell lines to identify multiple opportunities for drug repurposing: Primary screen for LAN-5 cells (AID 1347100). Note: potency is the fitted concentration of half-maximal effect. The method, boiled down: as §2
A short description of experiment [10]: qHTS of pediatric cancer cell lines to identify multiple opportunities for drug repurposing: Primary screen for BT-12 cells (AID 1347101). Note: nearly all actives have a fitted effect of over 25% in size. Note: potency is the fitted concentration of half-maximal effect. The method, boiled down:
as §2

Experiment [11] is described as follows: qHTS of pediatric cancer cell lines to identify multiple opportunities for drug repurposing: Primary screen for Rh18 cells (AID 1347102). Note: nearly all actives have a fitted effect of over 65% in size. An outline of the steps: as §2
A short description of experiment [12]: qHTS of pediatric cancer cell lines to identify multiple opportunities for drug repurposing: Primary screen for OHS-50 cells (AID 1347103). Note: nearly all actives have a fitted effect of over 40% in size. Note: potency is the fitted concentration of half-maximal effect. An outline of the steps:
as §2

Experiment [13] can be described thus: qHTS of pediatric cancer cell lines to identify multiple opportunities for drug repurposing: Primary screen for RD cells (AID 1347104). Note: nearly all actives have a fitted effect of over 55% in size. Note: potency is the fitted concentration of half-maximal effect. The method, boiled down: as §1
The nature of experiment [14]: qHTS of pediatric cancer cell lines to identify multiple opportunities for drug repurposing: Primary screen for MG 63 (6-TG R) cells (AID 1347105). Note: nearly all actives have a fitted effect of over 50% in size. Note: potency is the fitted concentration of half-maximal effect. The method, boiled down: as §1
A short description of experiment [15]: qHTS of pediatric cancer cell lines to identify multiple opportunities for drug repurposing: Primary screen for control Hh wild type fibroblast cells (AID 1347106).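 Note: series mostly up to about 46 µM; a drop in luminescence marks cytotoxicity and a rise apparent proliferation; nearly all actives have a fitted effect of over 55% in size.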 An outline of the steps: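 Cells (500-1,000/well) in growth media were settled 5 h at 37 degrees C, then given compounds for 48 h. Viability was read as CellTiter-Glo luminescence. Primary runs used MIPE at 11 points (0.78 nM-46 µM) and NPC at 8 points (0.59 nM-46 µM); follow-ups used 11 points.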

Experiment [16] in a line: qHTS of pediatric cancer cell lines to identify multiple opportunities for drug repurposing: Primary screen for Rh30 cells (AID 1347107). Note: series mostly up to about 46 µM; nearly all actives have a fitted effect of over 75% in size. An outline of the steps: as §2
Experiment [17] can be described thus: qHTS of pediatric cancer cell lines to identify multiple opportunities for drug repurposing: Primary screen for Rh41 cells (AID 1347108). Note: nearly all actives have a fitted effect of over 70% in size. Note: potency is the fitted concentration of half-maximal effect. The method, boiled down:
as §1

A short description of experiment [18]: qHTS of pediatric cancer cell lines to identify multiple opportunities for drug repurposing: Confirmatory screen for NB1643 cells (AID 1347109). Note: nearly all actives have a fitted effect of over 45% in size. Note: potency is the fitted concentration of half-maximal effect. An outline of the steps:
as §2

Experiment [19] is described as follows: qHTS of pediatric cancer cell lines to identify multiple opportunities for drug repurposing: Confirmatory screen for SK-N-MC cells (AID 1347111).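 Note: cells exposed to compound for 48 h before the readout; nearly all actives have a fitted effect of over 70% in size.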 Note: potency is the fitted concentration of half-maximal effect. An outline of the steps: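 Seed 500-1,000 cells/well; rest 5 h at 37 degrees C. Pin-transfer compounds, 11-point titration. Incubate 48 h. Add CellTiter-Glo, 15 min RT, read luminescence.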

For `NNc1nncc2ccccc12`, the Potency entry in experiment [1], in [2], in experiment [3], in experiment [4], in experiment [5] and in [6] was “inactive” in each case. Besides, the Potency entry in experiment [7], in experiment [8], in experiment [9], in [10], in [11] and in [12] was “inactive” throughout. For the same compound, the Potency entry in experiment [13], in [14], in experiment [15], in experiment [16] and in experiment [17] was “inactive” in each case.

`Cc1ccc(NC(=O)c2ccc(CN3CCN(C)CC3)cc2)cc1Nc1nccc(-c2cccnc2)n1`: the Potency entry in experiment [1], in experiment [2], in [3], in experiment [4], in experiment [5] and in experiment [6] was “inactive” throughout. Further, the Potency entry in experiment [8], in experiment [9], in experiment [11], in [14], in experiment [15] and in experiment [16] was “inactive” throughout. The Potency entry in experiment [17] and in experiment [18] was “inactive” each time. In addition, the Potency in experiment [7] is 34.4 µM (active); in experiment [12], 17.4 µM (active).

With `Cc1cc(=O)oc2cc(O)ccc12`, the Potency result in [1], in experiment [2], in experiment [3], in [4], in [5] and in experiment [6] was “inactive” in each case. Moreover, the Potency entry in experiment [7], in [8], in [9], in experiment [10], in experiment [11] and in experiment [12] was “inactive” in each case. Also, the Potency entry in [13], in experiment [14], in experiment [15], in experiment [16] and in experiment [17] was “inactive” throughout.

As for `Cc1cc(=O)c2c(O)c3c(O)cc(=O)c4c3c3c(cc(O)c1c23)C(C)(C)C=4O`, the Potency in experiment [1] is 0.332 µM (active); in [2] it was 1.3 µM (active) and 1.48 µM (active); in [3] it was 1.69 µM (active) and 6.85 µM (active); in experiment [4], 5.8 µM (active) and 418 nM (active); in experiment [6], 1.46 µM (active) and 2.09 µM (active); in experiment [8] it was 1.16 µM (active) and 2.35 µM (active). Further, the Potency in experiment [9] is 2.59 µM (active) and 5.26 µM (active); in experiment [12] it was 1.51 µM (active) and 2.43 µM (active); in experiment [13], 2.06 µM (active) and 3.72 µM (active); in [14] it was 920 nM (active) and 4.69 µM (active); in experiment [17] it was 18.7 µM (active). Besides, the Potency entry in experiment [7], in experiment [11] and in experiment [15] was “inactive” throughout.

Turning to `CC(C)c1ccc2oc3nc(N)c(C(=O)O)cc3c(=O)c2c1`, the Potency entry in experiment [1], in [2], in experiment [3], in experiment [4], in experiment [5] and in experiment [6] was “inactive” each time. The Potency result in experiment [7], in experiment [8], in [9], in experiment [10], in experiment [11] and in [12] was “inactive” in each case. For the same compound, the Potency entry in experiment [13], in experiment [14], in experiment [15], in [16] and in [17] was “inactive” throughout.

In the case of `c1cnc2cc3c(cc2n1)C1CNCC3C1`, the Potency entry in experiment [1], in [3], in [4], in experiment [5], in experiment [6] and in experiment [7] was “inactive” throughout. Also, the Potency result in experiment [10], in [11], in [12], in experiment [13], in experiment [14] and in [15] was “inactive” in each case. For the same compound, the Potency result in experiment [16], in experiment [17], in experiment [18] and in [19] was “inactive” each time. Besides, the Potency in experiment [2] is 4.69 µM (active).

For the compound `Cc1c(C(=O)NN2CCCCC2)nn(-c2ccc(Cl)cc2Cl)c1-c1ccc(Cl)cc1`, the Potency is 13.2 µM (active) in experiment [1]; 21.1 µM (active) and 7.43 µM (active) in [2]; 3.85 µM (active) in experiment [3]; 27.3 µM (active) and 30.4 µM (active) in experiment [7]; 3.72 µM (active) in [9]; 4.85 µM (active) in experiment [10]. Further, the Potency in [12] was 4.85 µM (active); in [13] it was 18.7 µM (active); in experiment [19] it was 7.37 µM (active). Moreover, the Potency entry in experiment [5], in experiment [15], in experiment [16] and in experiment [17] was “inactive” throughout.

With `COC(=O)N[C@H](C(=O)N[C@@H](Cc1ccccc1)[C@@H](O)CN(Cc1ccc(-c2ccccn2)cc1)NC(=O)[C@@H](NC(=O)OC)C(C)(C)C)C(C)(C)C`, the Potency entry in experiment [1], in experiment [2], in [3], in experiment [4], in experiment [5] and in [6] was “inactive” in each case. Further, the Potency entry in [7], in experiment [8], in [9], in experiment [10], in experiment [11] and in experiment [12] was “inactive” in each case. For the same compound, the Potency result in [13], in [14], in experiment [15], in experiment [16] and in experiment [17] was “inactive” in each case.

`COC(=O)C1=C(C)NC(C)=C(C(=O)OC(C)C)C1c1cccc2nonc12` (centres undefined): the Potency result in experiment [1], in experiment [3], in experiment [4], in experiment [5], in experiment [6] and in experiment [9] was “inactive” in each case. Also, the Potency entry in [10], in [11], in experiment [12], in experiment [13], in experiment [15] and in experiment [16] was “inactive” each time. For the same compound, in [17], the Potency result is “inactive”. Moreover, the Potency in experiment [2] was 2.64 µM (active).

As to `NC(=O)Cc1cccc(C(=O)c2ccccc2)c1N`, the Potency entry in [1], in experiment [2], in experiment [3], in experiment [4], in experiment [5] and in [6] was “inactive” each time. Further, the Potency result in experiment [7], in experiment [8], in [9], in experiment [10], in experiment [11] and in [12] was “inactive” each time. The Potency entry in experiment [13], in experiment [14], in experiment [15], in experiment [16] and in experiment [17] was “inactive” in each case.

In the case of `CC(C)CC(=O)N[C@H](C(=O)N[C@H](C(=O)N[C@@H](CC(C)C)[C@@H](O)CC(=O)N[C@@H](C)C(=O)N[C@@H](CC(C)C)[C@@H](O)CC(=O)O)C(C)C)C(C)C` (Isovaleryl-VV[Sta]A[Sta]-OH), the Potency entry in experiment [1], in experiment [2], in experiment [3], in [5], in [6] and in experiment [7] was “inactive” each time. The Potency result in [8], in experiment [9], in experiment [10], in [11], in experiment [12] and in experiment [13] was “inactive” each time. The Potency result in experiment [14], in [15], in [16] and in experiment [17] was “inactive” in each case. For the same compound, the values for the Potency in experiment [18] and in experiment [19] were 16.5 µM (active) and 5.22 µM (active), respectively.

`Cc1ccc(S(=O)(=O)NC(=O)NN2CC3CCCC3C2)cc1` (centres undefined): the Potency result in experiment [1], in [2], in [3], in experiment [4], in experiment [5] and in experiment [7] was “inactive” in each case. The Potency result in [8], in [10], in experiment [11], in experiment [14], in experiment [15] and in experiment [16] was “inactive” throughout. For the same compound, the Potency entry in experiment [17] is “inactive”. The Potency in experiment [6] was 7.5 µM (active) and 18.7 µM (active).

Turning to `COC(=O)C1=C(C)NC(C)=C(C(=O)OCCCN2CCC(c3ccccc3)(c3ccccc3)CC2)C1c1cccc([N+](=O)[O-])c1` (centres undefined), the Potency result in experiment [1], in [3], in experiment [4], in experiment [8], in [9] and in experiment [10] was “inactive” throughout. The Potency result in experiment [11], in experiment [13], in [15], in experiment [16] and in [17] was “inactive” throughout. The Potency in experiment [2] was 23.7 µM (active); in experiment [7] it was 15.4 µM (active).

The record behind these values is PubChem BioAssay (NCATS).
